Measured values: PubChem BioAssay (NCI)
Compounds without any hit were thinned out: in the full panel of roughly 79,000, 15% have a hit. A number with no mark means an inactive call. The source made the active and inactive calls. Rule as the data show it: active = growth inhibition above about 70%; inactive = the rest.

What was measured:
[1] = NCI Yeast Anticancer Drug Screen. Data for the rad50 strain (AID 155);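 also: 0% = growth of vehicle-only cultures of the same strain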; settings: S. cerevisiae rad50 strain growth inhibition; at 50.0 µM; hits give high values
Summary of the method: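 Inhibition values express reduced yeast growth in compound-treated cultures relative to vehicle-treated controls.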

[2] = NCI Yeast Anticancer Drug Screen. Data for the mec2-1 strain (AID 157); settings: S. cerevisiae mec2-1 strain, at 50.0 µM, hits give high values
Summary of the method: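 Vehicle-treated cultures served as reference for growth inhibition of compound-exposed mec2-1 yeast.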

[3] = NCI Yeast Anticancer Drug Screen. Data for the sgs1 mgt1 strain (AID 161);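 also: 0% = growth of cultures given vehicle only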; settings: S. cerevisiae sgs1 mgt1 strain, at 50.0 µM, hits give high values
Summary of the method: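 Genetically altered yeast, compound exposure, growth inhibition relative to vehicle.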

[4] = NCI Yeast Anticancer Drug Screen. Data for the cln2 rad14 strain (AID 165);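 also: 0% = growth equal to vehicle treated cultures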; settings: S. cerevisiae cln2 rad14 strain, at 50.0 µM, hits give high values
Summary of the method: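 Each compound was tested on cln2 rad14 yeast. Inhibition of growth was calculated against vehicle-exposed controls.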

[5] = NCI Yeast Anticancer Drug Screen. Data for the bub3 strain (AID 167); settings: S. cerevisiae bub3 mutant strain, at 50.0 µM, hits give high values
Summary of the method: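 Steps: expose the mutant yeast strain to compound; grow alongside vehicle-treated cultures; measure growth; express inhibition against the vehicle cultures.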

[6] = NCI Yeast Anticancer Drug Screen. Data for the mlh1 rad18 strain (AID 175); settings: S. cerevisiae mlh1 rad18 strain growth inhibition; at 50.0 µM; hits give high values
Summary of the method: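 Vehicle-treated cultures served as the reference for growth inhibition in a yeast strain carrying DNA damage repair alterations exposed to each compound.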

| Structure (SMILES) | growth inhibition [1] | growth inhibition [2] | growth inhibition [3] | growth inhibition [4] | growth inhibition [5] | growth inhibition [6] |
| --- | --- | --- | --- | --- | --- | --- |
| O=C(c1ccccc1)N1CC(Cl)CN(C(=O)c2ccccc2)CC(Cl)C1 (stereo unspecified) | 21.4% | 26% | 37.8% | 14.8% | 16.3% | 25.6% |
| COC1C(OC(=O)c2ccc(C)[nH]2)C(O)C(Oc2ccc3c(O)c(NC(=O)c4ccc(O)c(CC=C(C)C)c4)c(=O)oc3c2Cl)OC1(C)C (stereo unspecified) | 44.2% | 25.9% | 23.8% | 50.6% | 35.9% | 33% |
| CC([Se])=Nc1ccc(Br)cc1 | 21.6% | 0.8% | -0.2% | -8.9% | -1.45% | 9.1% |
| COCCOC(=O)NCP(Cl)(CNC(=O)OCCOC)(CNC(=O)OCCOC)CNC(=O)OCCOC | -11.6% | -4.85% | -29.8% | -19.7% | -1.75% | -5.75% |
| OC(c1ccccc1)C(Cl)(Cl)Cl (stereo unspecified) | 17.1% | -10.8% | 13.7% | -42.1% | -14.1% | 3.55% |
| O=P(Oc1ccccc1)(Oc1ccccc1)Oc1c(Cl)c(Cl)c(O)c(Cl)c1Cl | 23.6% | 10% | 38.9% | 19.1% | -16.4% | 2.35% |
| O=C1NC(=O)C(=C/C=C/c2ccccc2)C(=O)N1 | 34.2% | -3.5% | 18.6% | 16.4% | 10.5% | -2.25% |
| COc1ccc(S(=O)(=O)F)cc1NC(=O)CCc1ccc(N2C(N)=NC(N)=NC2(C)C)cc1Cl | 79.8% (active) | 78.5% (active) | 86.8% (active) | 16.2% | 4.7% | 65.2% |
| NC(N)=NC(N)=Nc1ccc(Cl)cc1 | 0.9% | -2.65% | 3.45% | 2.8% | -1.9% | -1.55% |
| COP(=O)(Cc1ccc(/C=C/C#N)o1)OC | -12.2% | -3.1% | -38.8% | -22.1% | 18.2% | -10.2% |
| CN(C)P1(=O)OCC(C(C)(C)C)CN1c1ccccc1 (stereo unspecified) | -6.6% | 2.95% | -2.8% | -22.2% | -12.9% | -14.3% |
| CN1C2CCC1CC(OC(=O)c1cccc(O)c1)C2 (stereo unspecified) | 30.9% | 0.55% | 0.9% | 4.95% | 15.9% | 16.4% |
| C=CCCCCCCCCC(=O)Nc1ccc(Cl)cc1C(=O)c1ccccc1 | -2.3% | 0% | 4.3% | 28.2% | -7.95% | 13.8% |
| CCOC(=O)C(CC)(CC)C(=O)OCC | -18.9% | -2.3% | -29.6% | -38% | -12.4% | 4% |
| CC(=O)O[C@@]12CO[C@@H]1CC(O)[C@@]1(C)C(=O)[C@H](O)C3=C(C)C(O)C[C@@](O)(C(OC(=O)c4ccccc4)C12)C3(C)C (stereo partly specified) | -12.8% | -28.4% | -12.3% | -5.9% | -29.4% | -8.65% |
| CSP(=S)(SC)SC(C)C | 19% | 1.65% | 24.1% | 27.2% | 6.5% | -4.45% |
| COC(=O)C1C(OC(=O)c2ccccc2)CC2CCC1N2C(N)=O (stereo unspecified) | -12.6% | -0.75% | -8.05% | -23% | -15.9% | 3.3% |
| COC(=O)C(O)(c1ccccc1)C1CCCC1 (stereo unspecified) | 20.8% | -10.1% | -10.6% | 11.9% | 10.1% | -9.5% |
| NC(CCC(=O)NC(CSc1ccc([N+](=O)[O-])cc1[N+](=O)[O-])C(=O)NCC(=O)O)C(=O)O (stereo unspecified) | 0.05% | -4.75% | 12.2% | 8.7% | 3.2% | -11.1% |
| CC(C)(C)N1OC1c1cccc(Cl)c1 (stereo unspecified) | 29.6% | 29.4% | 10.8% | 11.9% | -2.85% | 36.5% |
| C[n+]1ccccc1-c1ccc[n+](CCCCC[n+]2cccc(-c3cccc[n+]3C)c2)c1 | 4.45% | -8.6% | -5.5% | -22.4% | -1.5% | 8.15% |

| Structure (SMILES) | growth inhibition [1] | growth inhibition [2] | growth inhibition [3] | growth inhibition [4] | growth inhibition [5] | growth inhibition [6] |
| --- | --- | --- | --- | --- | --- | --- |
| CCc1cc(C)cc2[n+]1CC=C2C | 6.45% | 5.1% | 6.85% | 21.7% | -0.7% | 14.5% |
| CC1(C)OC2(C)CCC1C1C2N1C(=O)c1ccccc1 (stereo unspecified) | 0.75% | -9.75% | 5.25% | 4.95% | 19.2% | -6.2% |
| CC1=CC2OC3CC4OC(=O)/C=C/C=C/C(=O)OCC/C(C)=C/C(=O)OCC2(CC1O)C4(C)C31CO1 (stereo unspecified) | 92.3% (active) | 93.6% (active) | 93% (active) | 91.7% (active) | 91.8% (active) | 90.9% (active) |
| O=C(c1ccccc1)c1c(CC(O)c2ccccc2)n(C(=O)c2ccccc2)c2ccccc12 (stereo unspecified) | 10.6% | -20.1% | -14.3% | -67.2% | -22.9% | -13.9% |
| CCCCCCCNC(c1ccccc1)C(O)c1ccccc1 (stereo unspecified) | 8.4% | 10.4% | 12.1% | -40.2% | 1.55% | -3.05% |
| Nc1ccc2ncccc2c1 (tested in a mixture with another compound) | 39.2% | 97.5% (active) | 45.5% | 56.4% | 46.5% | 26.2% |
| CCC1CC[Si](C)(C)CC12C(=O)NC(=O)NC2=O (stereo unspecified) | 0.85% | -2.25% | 11.5% | 1.65% | 12.9% | -0.55% |
| C=CCN1CN(c2ccccc2)C2(CCN(CCCC3(c4ccc(F)cc4)OCCO3)CC2)C1=O | -18.1% | -7.55% | 1.4% | 0.4% | 0.7% | -13.8% |
| [Cl][Sn]1([Cl])[CH2]CC[CH2][Sn]([Cl])([Cl])[CH2]CC[CH2]1 | 3.4% | 34% | -13.1% | 39.4% | -5.4% | 27.4% |
| [Cl][Hg][c]1cccs1 | 99.6% (active) | 99.8% (active) | 99.5% (active) | 99.5% (active) | 99.7% (active) | 99.6% (active) |
| C[C@]12CCC(=O)C[C@@H]1CC[C@@H]1[C@@H]2CC[C@]2(C)[C@@H](OC(=O)N(CCCl)N=O)CC[C@@H]12 | 36.8% | 33.8% | 24.5% | 55.2% | 29.9% | 60.1% |
| Oc1ccccc1C=NCCN=Cc1ccccc1O | -15.2% | -11.6% | -1.1% | -41.2% | -9.2% | 31.8% |
| CC(Cc1ccc2c(c1)OCO2)NCC(O)c1ccc(O)c(O)c1 (stereo unspecified) | 14.6% | -20.2% | 18.2% | 5% | 32.2% | 26.6% |
| CC(Cc1ccc(Cl)cc1Cl)NO (stereo unspecified) | 15.7% | -12.2% | -15.9% | -25.6% | -43.2% | -2.15% |
| CC([NH-])C(=O)O.[Cl][Pt][Cl] (stereo unspecified) | -25.6% | -9.6% | -24.9% | 7.55% | -10.6% | -9.55% |
| COc1ccc(-n2c(C)nc3ccccc3c2=O)cc1CN(CCCl)CCCl | 4.45% | -3.55% | -8.15% | -22.1% | 2.6% | 2.3% |
| COc1cc2c(cc1OC)C(c1ccc(O)c(O)c1)CNC2 (stereo unspecified) | -27.8% | -7.9% | -31.1% | -10.1% | -21.1% | -5.3% |
| N[C@@H]1CCCC[C@@H]1N.O=P([O-])([O-])CN(CP(=O)([O-])[O-])CP(=O)([O-])[O-].[Pt+2] | -5.05% | -6.4% | -10.2% | 14.9% | -0.1% | -21.1% |
| C[C@]12CC[C@H]3[C@@H](CC=C4C=C(P(=O)(O)O)CC[C@@]43C)[C@@H]1CC[C@@H]2O | -8.1% | 5.2% | -8.55% | -56.3% | -12.9% | -10.1% |
| c1cc[n+]2c(c1)-c1cccc[n+]1CC2 | 65.8% | 11% | 52.7% | 26% | 19.3% | 53.1% |
